Test results from PubChem BioAssay AID1304 (The Scripps Research Institute Molecular Screening Center, 2008).
“And” between values parts separate entries of the source, which are not always exact repeats. Equal entries are not always repeated. The campaign covered roughly 220,000 compounds. About 800 (0.36%) were called active. The list comes from a sample in which actives are over-represented; it also holds similar structures and randomly drawn compounds. Unmarked numbers belong to inactive results. No stated cut-off is given here; in the data, active means activation above about 33% (passing the limit was not always enough); inactive means the rest.

Biological target: Neuropeptide Y receptor type 1 (Homo sapiens) (UniProt P25929)
Assay: activation enhancers of human NPY-Y1 – cell-based, primary screen (AID 1304);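 further: cells stimulated with NPY at EC10 then isoproterenol at EC100; 0% = low agonist plus stimulus and 100% = saturating agonist plus stimulus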
Conditions: NPY-Y1 expressing cells, potentiator/agonist activation; at 3.6 µM; active compounds read high

Neuropeptide Y receptor type 1 (Homo sapiens), sequence (P25929 whole entry, looked up): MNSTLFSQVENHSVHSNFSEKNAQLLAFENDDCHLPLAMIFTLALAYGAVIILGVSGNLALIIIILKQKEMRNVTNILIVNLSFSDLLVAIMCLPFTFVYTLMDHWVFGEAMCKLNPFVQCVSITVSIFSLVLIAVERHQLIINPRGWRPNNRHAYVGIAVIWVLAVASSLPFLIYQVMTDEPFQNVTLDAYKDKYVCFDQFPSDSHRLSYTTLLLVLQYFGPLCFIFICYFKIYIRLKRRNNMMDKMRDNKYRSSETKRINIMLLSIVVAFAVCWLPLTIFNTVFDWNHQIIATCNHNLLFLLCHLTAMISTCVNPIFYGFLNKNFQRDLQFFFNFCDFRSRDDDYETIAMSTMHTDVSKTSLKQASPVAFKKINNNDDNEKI

Compared with Cc1nnc(SCC2=C(C(=O)O)N3C(=O)C(NC(=O)Cn4nc(C)c(Cl)c4C)C3SC2)s1 (stereo unspecified), CC(C)(C)NC(=O)Cn1c(SCC(=O)Nc2nccs2)nc2ccccc21 is higher in activation: -9.62% for the first, -9.44% for the second.

First: Cn1nc(C(F)(F)F)cc1C(=O)O
Second: O=c1[nH]oc(O)c1-c1ncc(C(F)(F)F)cc1Cl
The activation of the first is lower: -6.07% for the first, 7.56% for the second.

Compared with COc1ccc(C(=O)OCC(=O)NC(=O)CCSc2ccccc2)cc1, CCOC(=O)c1ccc(NC(=O)C2CC(=O)Nc3nc4ccccc4n32)cc1 (stereo unspecified) is higher in activation: -33.3% for the first, 2.63% for the second.

Going from COc1cccc(CNC(=O)CCC2CCCN(Cc3ccc(OC(F)F)cc3)C2)c1 (stereo unspecified) to O=C(Nc1ccc(F)cc1F)N1CCCN(CCOc2ccccc2)CC1, the activation rises from 4.57% to 4.67%.

Compared with C[C@@H]1NC(=O)c2cc([N+](=O)[O-])cc(F)c2NCCC[C@@H](C(N)=O)NC(=O)[C@H](CC(N)=O)NC1=O, COc1ccccc1N(C)S(=O)(=O)c1ccc(Cl)c(C(=O)N2CCC(C(N)=O)CC2)c1 is higher in activation: 3.2% for the first, 29.7% for the second.

Going from COC(=O)c1sc(C(F)(F)F)c(-c2ccccc2)c1S(=O)(=O)N(C)C to CN(c1ccccc1)S(=O)(=O)c1ccc(Cl)c(C(=O)OCC(=O)NCc2ccco2)c1, the activation rises from 5.29% to 16.8%.

Going from CCCCCCCCc1c(O)nc(-n2[nH]c(C)c(CCO)c2=O)[nH]c1=O to CCCCNC(=O)Nc1c(C)cc(SC#N)cc1C, the activation falls from 11.5% to -6.72%.

Compared with CC(C)NC(=O)c1ccc(Sc2ccccc2)c([N+](=O)[O-])c1, Cc1nnc(SC(C(=O)c2ccccc2)c2ccccc2)[nH]c1=O (stereo unspecified) is lower in activation: 4.46% for the first, -19.4% for the second.

Compared with O=C(COc1ccc([N+](=O)[O-])cc1)Nc1ccc(N2CCCC2)cc1, COc1ccc(C(=O)Nc2ccc(-n3nncc3C(C)(C)C)cc2)cc1 is higher in activation: -4.81% for the first, 1.57% for the second.

First: COc1ccc(/C=N/NC(=O)Nc2ccc3nsnc3c2)c(OC)c1
Second: CC(=O)c1cccc(NC(=O)Nc2ccc(C)cc2)c1
The activation of the first is higher: 7.9% for the first, -1.32% for the second.

First: Cc1ccc(NC(=O)CCOc2ccccc2)cc1S(=O)(=O)Nc1ccccc1Cl
Second: CC(=O)Nc1ccc(S(=O)(=O)NCCc2ccccc2)cc1
The activation of the first is higher: 21.9% for the first, -20.2% for the second.

Going from COc1ccccc1OCCNC(=O)c1cc([N+](=O)[O-])cc([N+](=O)[O-])c1 to CC(O)CNCCOc1cccc(Oc2ccccc2)c1 (stereo unspecified), the activation falls from 1.67% to -10%.

Compared with COc1ccc(C2c3[nH]c4ccccc4c3CCN2CCCn2cccn2)cc1C (stereo unspecified), Cc1ccc(NC(=S)N2CCCC(c3ccccc3)=N2)cc1 is higher in activation: -23.6% for the first, -12% for the second.

Compared with Nc1nc(SCC(=O)NNc2c(Cl)cc(Cl)cc2Cl)n[nH]1, Cn1cnnc1SCC(=O)NNC(=O)COc1ccc(Br)cc1 is lower in activation: 3.91% for the first, -5.38% for the second.

First: C/C(=N\NC(=O)NC1CCCCC1)c1ccc(OC(F)F)cc1OC(F)F
Second: CC1CCCCC1NC(=O)CN1CCC(O)(c2ccc3c(c2)OCO3)CC1 (stereo unspecified)
The activation of the first is lower: -17% for the first, 3.89% for the second.

First: CCCCNC(=O)C1CCC(CNS(=O)(=O)c2ccc(NC(C)=O)cc2)CC1 (stereo unspecified)
Second: Cc1ccc(NC(=O)CC(=O)Nc2ccc(C)cc2)cc1
The activation of the first is lower: -15.8% for the first, -0.47% for the second.

Going from CSc1nc(-c2ccco2)nn1C(=O)CCc1ccccc1 to CS(=O)(=O)n1nc(-c2ccco2)nc1N, the activation rises from -13.4% to -9.25%.

Compared with S=c1[nH]nc(-c2cc(-c3ccsc3)n[nH]2)n1-c1ccccc1, O=C(Nc1ccccc1)C1CC(=O)n2c(nc3ccccc32)N1 (stereo unspecified) is higher in activation: -8.71% for the first, 16.2% for the second.

Going from Cc1nnsc1C(=O)N/N=C/c1ccccc1Cl to C/C(Cc1ccccc1)=N\NC(=O)CNC(=O)c1ccccc1Cl, the activation rises from -6.23% to -3%.

Compared with CCOC(=O)C1(CC2CCCCO2)CCN(Cc2nc(-c3cccs3)oc2C)CC1 (stereo unspecified), Cc1ccc(C(=O)Nc2nnc(-c3cccs3)s2)cc1C is higher in activation: 1.86% for the first, 19.3% for the second.

Compared with Cc1noc(COc2ccccc2OCc2onc(C)c2Cl)c1Cl, CCOC(=O)c1cnc2ccc(F)cc2c1Nc1ccc2c(c1)OCCO2 is higher in activation: -31.2% for the first, -7.89% for the second.

Compared with CC(C)(C)CC(C)(C)NCC(O)COCCOc1ccc(Br)cc1 (stereo unspecified), CC(=O)NC(=S)NNC(=O)c1ccc(Br)cc1 is higher in activation: -16.3% for the first, -6.38% for the second.

First: Nc1nc(O)c(CC(=O)O)s1
Second: CC(=O)c1sc(NC(=O)c2ccc(C)cc2)nc1C
The activation of the first is lower: -3.67% for the first, 5.15% for the second.

First: CCc1cc(-c2n[nH]c(=S)n2CC(C)C)cs1
Second: COc1ccc2[nH]c(=S)cc(C)c2c1
The activation of the first is lower: -23.7% for the first, -18.7% for the second.

Going from CO/N=C/c1cn(-c2ccc(Cl)cc2)nn1 to O=C(CCCN1C(=O)c2ccccc2C1=O)Oc1ccc(Cl)cc1, the activation falls from -2.97% to -9.31%.

First: O=C(NCCc1csc(-c2ccccc2)n1)c1ccccc1F
Second: CCN(CC)CC(=O)c1c[nH]c2ccc(OC)cc12
The activation of the first is lower: -10.8% for the first, -5.01% for the second.

For COc1ccccc1OCCNCC(O)COc1cccc2[nH]c3ccccc3c12 (stereo unspecified), the activation was 107% (active) and 106% (active).
COCCCNC(=O)c1ccc(CNS(=O)(=O)c2ccc(NC(C)=O)cc2)cc1 was tested, and the activation was 36.8% (active).
CSc1nc(-c2ccco2)nn1C(=O)c1ccccc1Cl was tested, and the activation was 56.1% (active).
In the case of CC(=O)O[C@]1(C(C)=O)CC[C@H]2[C@@H]3C=C(C)C4=CC(=O)CC[C@]4(C)[C@H]3CC[C@@]21C, the activation was -14.5% and 5.59%.
For Cc1noc(COc2ccccc2OCC(O)CNC(C)(C)C)n1 (stereo unspecified), the activation was 111% (active).
In the case of COC(=O)c1ccc(NC(=O)Nc2ccc(C)cc2)cc1, the activation was 101% (active).
With N#Cc1ccc(C(=O)Nc2nc(-c3cccs3)c(C(=O)C(F)(F)F)s2)cc1 the activation was 45.4% (active).
CC(=O)c1ccc(NC(=O)C2CC(=O)Nc3nc4ccccc4n32)cc1 (stereo unspecified) was tested, and the activation was 46.6% (active).
COc1ccc2[nH]c3ccc(OC)cc3c2c1 was tested, and the activation was 64.7% (active).
